Assay [1] is described as follows: STM_H9_OrnCyssISnorm_ratio: Stemina devTOX quickPredict H9 human embryonic stem cell (hESC)-based Assay for Ornithine (ORN):Cystine (CYSS) Ratio (AID 2283714; active means hit-call score of the fitted dose curve at least 0.9, where 1 is the maximum). Summed up:
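Undifferentiated H9 hESCs were exposed to compound for 72h with media and chemical replaced every 24h. Final 24-h conditioned media were deproteinized and analysed by UPLC-HRMS. ORN and CYSS peak areas were normalized to C13 internal standards and the ratio taken versus 0.1% DMSO.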

The nature of assay [2]: CCTE_Padilla_ZF_144hpf_TERATOSCORE: (Legacy) CCTE's 144 Hour Post-fertilization zebrafish Assay Teratoscore, Padilla Lab (AID 2283679).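 Further: zebrafish embryos with chorions exposed by immersion from 6-8 hpf to 5 dpf with daily renewal; teratogenicity score from eye scoring of death hatching and malformations at 144 hpf; higher score means more developmental defects relative to DMSO baseline.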 Summed up: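 Larvae scored by eye at 144 hpf for death, hatching and malformations after a day in clean Hanks'. Before that, daily-renewed exposure at 80 uM (0.4% DMSO, 26C) from roughly 6-8 hpf through 5 dpf, 4 embryos per chemical.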
Assay [3] is described as follows: CEETOX_H295R_MTT_cell_viability: Viability Assessment in the CeeTox HT-H295R MTT Assay (AID 2283718). In a few lines:
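H295R cells prestimulated 48 h with 10 uM forskolin, then exposed 48 h to test chemical (0.1% DMSO final). Viability by MTT (0.5 mg/ml, 4 h, 37 C), absorbance 570/650 nm; percent change versus DMSO, bidirectional fit.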

Assay [4] in a line: Tanguay_ZF_120hpf_ActivityScore_legacy: (Legacy) Oregon State University Tanguay Lab 120 Hour Post-fertilization zebrafish Assay Score for Activity (AID 2283742; active means hit-call score of the fitted dose curve at least 0.9, where 1 is the maximum). In a few lines: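 Tropical 5D wild-type zebrafish embryos, dechorionated with pronase at 4 hpf, were exposed singly from 6 hpf to 120 hpf statically at 28C in 0.64% DMSO. Malformations and mortality were scored as binary by brightfield, with the activity score combining 18 morphology components.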

Assay [5] has as its target Luciferin 4-monooxygenase (Photinus pyralis) (UniProt P08659). Put plainly: CCTE_Simmons_QuantiLum_inhib_2: CCTE's Firefly Luciferase Inhibition Assay, Simmons Lab (AID 2283767; active means hit-call score of the fitted dose curve at least 0.9, where 1 is the maximum). In a few lines:
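Luminescence loss relative to DMSO vehicle defines inhibition; detection reagent containing 150 uM D-luciferin and 147 uM dATP (final, pH 7.8) is injected immediately before each read. Enzyme is preincubated with an 8-point titration (5 nM–87.5 uM final) for 30 min at 37C.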

Assay [6] in a line: STM_H9_CystineISnorm_perc: Stemina devTOX quickPredict H9 human embryonic stem cell (hESC)-based Assay for Cystine (CYSS) Metabolite Biomarker, Normalized (AID 2283713). Summed up: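 H9 hESC, pluripotent; compound 72h, re-dosed q24h with medium change. Last-24h medium → 40% acetonitrile deproteinization → UPLC-HRMS. CYSS area / C13-CYSS standard, then % of 0.1% DMSO median.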

The target in assay [7] is zebrafish Estrogen Receptor (ESR1), esr1 (gene 259252) (UniProt P57717). Put plainly: ATG_zfER1_XSP1: Attagene TRANS-FACTORIAL Multi-Species (XSP1) HepG2 Assay for zebrafish Estrogen Receptor (ESR1) (AID 2283772; active means hit-call score of the fitted dose curve at least 0.9, where 1 is the maximum). In a few lines: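 Exogenous chimeric receptor-GAL4 activity is measured in transiently transfected human HepG2 liver cells after 24 h compound exposure. Reporter transcripts are detected by RT-PCR and fluorescent capillary electrophoresis, analysed for signal gain relative to DMSO.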

Results filed as inconclusive are left out. Calls of active or inactive are those of the source. How the source made its calls, unless noted: active means hit-call score of the fitted dose curve at least 0.9, where 1 is the maximum; inactive means score below 0.9.

In PubChem BioAssay (EPA / NIEHS) one finds AC50 and outcome data, which are given here for 13 compounds.

For orientation: AC50 means the midpoint of the concentration-response curve, whichever way the signal moves.

Sequence of Luciferin 4-monooxygenase (Photinus pyralis) (P08659 whole entry, looked up): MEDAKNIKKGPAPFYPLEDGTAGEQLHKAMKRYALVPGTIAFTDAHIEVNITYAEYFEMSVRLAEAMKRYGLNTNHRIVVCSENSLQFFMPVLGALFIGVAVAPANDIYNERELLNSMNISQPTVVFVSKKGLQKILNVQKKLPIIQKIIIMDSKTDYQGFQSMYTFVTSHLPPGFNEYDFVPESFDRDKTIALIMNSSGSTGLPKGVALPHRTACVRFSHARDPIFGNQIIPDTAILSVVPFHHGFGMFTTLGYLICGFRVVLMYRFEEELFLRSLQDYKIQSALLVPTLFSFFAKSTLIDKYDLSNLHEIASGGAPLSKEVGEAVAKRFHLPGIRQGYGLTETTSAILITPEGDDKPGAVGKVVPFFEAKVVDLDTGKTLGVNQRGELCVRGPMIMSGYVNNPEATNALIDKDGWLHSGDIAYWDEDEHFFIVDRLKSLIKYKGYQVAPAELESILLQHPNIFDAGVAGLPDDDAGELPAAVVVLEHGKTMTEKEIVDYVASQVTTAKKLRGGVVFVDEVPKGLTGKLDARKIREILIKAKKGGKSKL
Sequence of zebrafish Estrogen Receptor (ESR1), esr1 (gene 259252) (P57717 whole entry, looked up, the tested form may be a part): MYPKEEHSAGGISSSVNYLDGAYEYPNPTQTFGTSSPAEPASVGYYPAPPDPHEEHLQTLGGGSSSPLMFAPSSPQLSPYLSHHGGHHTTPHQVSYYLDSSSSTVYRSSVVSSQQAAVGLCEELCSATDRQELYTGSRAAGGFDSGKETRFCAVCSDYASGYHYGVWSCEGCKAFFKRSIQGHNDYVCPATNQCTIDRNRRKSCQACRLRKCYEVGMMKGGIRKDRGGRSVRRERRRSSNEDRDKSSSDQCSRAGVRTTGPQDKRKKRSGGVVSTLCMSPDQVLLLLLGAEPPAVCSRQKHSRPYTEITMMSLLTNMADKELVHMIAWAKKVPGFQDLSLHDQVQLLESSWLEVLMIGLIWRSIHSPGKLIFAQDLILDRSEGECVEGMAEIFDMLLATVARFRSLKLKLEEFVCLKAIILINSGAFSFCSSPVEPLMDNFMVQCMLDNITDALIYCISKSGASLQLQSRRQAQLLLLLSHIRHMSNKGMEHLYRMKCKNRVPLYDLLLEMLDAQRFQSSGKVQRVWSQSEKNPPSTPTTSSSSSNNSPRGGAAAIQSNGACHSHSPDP

Take `O=C1CCCCCCCCCCCC(=O)OCCO1`: the AC50 in assay [1] is 13.2 µM (active).

With `CCOC(=O)C=Cc1ccccc1`, the AC50 in assay [1] is 24.8 µM (active).

As to `C[C@]12CC[C@@H]3c4ccc(O)cc4CC[C@H]3[C@@H]1CC[C@@H]2O`, the AC50 in assay [2] was 12 µM (active). For the same compound, the compound was called inactive in assay [3], in assay [4] and in assay [5].

As for `O=C(OCc1ccccc1)c1ccccc1O`, the result in assay [3] was inactive.

As to `CCCCCC1C(=O)CCC1CC(=O)OC` (stereo not drawn), the compound was classed as inactive in assay [3].

As for `O=C(O)c1ccccc1O`, the concentration at half-maximal activity (AC50) in assay [6] was 1490 µM (active).

Turning to `O=C(c1ccc(OCCN2CCCCC2)cc1)c1c(-c2ccc(O)cc2)sc2cc(O)ccc12`, the AC50 in assay [2] is 86.8 µM (active). Further, the result in assay [3], in assay [4] and in assay [5] was inactive.

Regarding `C#C[C@]1(O)CC[C@H]2[C@@H]3CCc4cc(O)ccc4[C@H]3CC[C@@]21C`, the AC50 is 5.77 µM (active) in assay [2] and 0.000281 µM (active) in assay [7]. Further, the outcome in assay [3], in assay [4] and in assay [5] was inactive.

As to `CCCCCCCCCCCCN1CCOCC1`, in assay [3], the result was inactive.

As for `CC(C)(C)c1cccc(O)c1`, the compound was classed as inactive in assay [3].

With `CCCc1ccc(O)cc1`, in assay [3], the call was inactive.

In the case of `C=C(C)C(N)=O`, the compound was called inactive in assay [4].

As for `CCCCOCCOCCO`, in assay [4], the compound was called inactive.
